Screen size: about 310,000 compounds; about 14,000 (4.5%) showed an effect of 50% or more. Effects have a minus sign here. This excerpt belongs to a sample that is enriched for strong results.
molecular target: human ether-à-go-go-related gene (hERG) potassium channel (human, UniProt Q12809); experiment: primary screen, population patch clamp on CHO cells stably expressing hERG; higher = less effect of the substance
Description: Briefly, Chinese hamster ovary (CHO) cells stably expressing the hERG channel were dislodged from tissue culture flasks and dispensed into PPC plates. […] During the recording, background leak currents were estimated by a 100 ms step to -80 mV from an initial holding potential of -70 mV and subtracted from the subsequent current measurement. The campaign was conducted in two phases using slight differences in recording protocol. In the first phase, the initial voltage pulse used a 100 ms step to -30 mV from a holding potential of -70 mV, a 2 s conditioning step to +25 mV, and a 2 s test step to -30 mV. During the second phase of the screen, the potential during the conditioning step was raised to +45 mV. In both phases of the campaign, a secondary voltage pulse was applied using the same parameters as the second phase initial pulse. The initial and secondary pulses were applied in the absence of compound, and upon application of 1 μM and 10 μM test concentrations. […]
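Also: peak tail current of the secondary pulse compared with the same well before compound.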

Sequence of human ether-à-go-go-related gene (hERG) potassium channel (Q12809 whole entry, looked up): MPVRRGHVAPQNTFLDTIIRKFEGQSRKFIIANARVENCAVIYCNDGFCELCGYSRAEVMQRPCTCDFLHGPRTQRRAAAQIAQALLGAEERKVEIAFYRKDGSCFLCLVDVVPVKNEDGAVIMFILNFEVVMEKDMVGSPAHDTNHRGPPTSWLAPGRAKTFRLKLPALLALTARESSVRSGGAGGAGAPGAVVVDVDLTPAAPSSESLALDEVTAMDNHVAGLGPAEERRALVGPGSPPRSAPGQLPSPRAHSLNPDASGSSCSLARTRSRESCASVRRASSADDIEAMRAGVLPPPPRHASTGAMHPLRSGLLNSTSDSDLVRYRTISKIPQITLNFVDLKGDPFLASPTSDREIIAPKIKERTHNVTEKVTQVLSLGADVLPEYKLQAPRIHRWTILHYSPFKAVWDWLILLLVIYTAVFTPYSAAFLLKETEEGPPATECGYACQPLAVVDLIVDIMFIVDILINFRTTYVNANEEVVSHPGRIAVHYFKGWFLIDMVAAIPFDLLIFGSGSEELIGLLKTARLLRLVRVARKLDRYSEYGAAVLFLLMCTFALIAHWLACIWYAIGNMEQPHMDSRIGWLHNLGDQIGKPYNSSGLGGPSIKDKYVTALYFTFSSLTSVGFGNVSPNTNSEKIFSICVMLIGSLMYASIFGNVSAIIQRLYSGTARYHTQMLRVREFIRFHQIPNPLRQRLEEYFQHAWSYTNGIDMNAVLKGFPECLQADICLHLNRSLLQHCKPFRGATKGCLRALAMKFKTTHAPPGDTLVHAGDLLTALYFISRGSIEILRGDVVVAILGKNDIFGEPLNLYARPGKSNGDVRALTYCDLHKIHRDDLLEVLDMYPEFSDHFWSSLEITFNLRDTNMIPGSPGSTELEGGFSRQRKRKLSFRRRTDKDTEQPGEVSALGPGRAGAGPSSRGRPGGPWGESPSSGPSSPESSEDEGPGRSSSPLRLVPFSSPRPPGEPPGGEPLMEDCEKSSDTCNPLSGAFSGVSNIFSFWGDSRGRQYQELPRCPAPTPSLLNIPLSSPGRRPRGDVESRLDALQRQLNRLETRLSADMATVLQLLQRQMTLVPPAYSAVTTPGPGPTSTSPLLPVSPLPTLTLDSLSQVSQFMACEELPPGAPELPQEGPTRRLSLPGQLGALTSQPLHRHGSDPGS

Row | SMILES | hERG current change (%, negative = inhibition) at 10uM [%]
1 | CS(=O)(=O)N(Cc1ccccc1)c1ccc(C(=O)Nc2ccc(C(N)=O)cc2)cc1 | 12.8
2 | Cc1ccccc1-c1ncc(CN2CCN(C3CCCCC3)C(CCO)C2)cn1 (stereo not shown) | -17.4
3 | CC(C)(C)c1nc2ccc([N+](=O)[O-])cc2[nH]1 | -77.7
4 | O=C(NCCC1=CCCCC1)c1ccc(Br)o1 | -4.78
5 | CCOC(=O)C1CCCN(C(=O)c2ccc(C)c(S(=O)(=O)N3CCCCC3)c2)C1 (stereo not shown) | -25.3
6 | Cc1cccc(OCC(=O)Nc2ccc(S(=O)(=O)Nc3onc(C)c3C)cc2)c1C | 13.3
7 | COc1ccc(CN(C)C(=O)C(Cc2ccccc2)NC(=O)c2ccccc2)c(OC)c1 (stereo not shown) | -13.5
8 | COc1ccc2c(c1)CCc1c(C(=O)Nc3cc(C)n(Cc4ccc(Cl)cc4)n3)noc1-2 | -30.5
9 | Cc1ccc(OCCSc2nnc(-c3ccncc3)n2C)cc1 | -28.9
10 | Cc1cc(-n2c(=O)c(C#N)cc3c(=O)n4ccccc4nc32)no1 | -17
11 | Cc1nnc2ccc(-c3cccc(NC(=O)c4ccc(Cl)nc4)c3)nn12 | -56.7
12 | C=CCn1cnc2scc(-c3ccc(C)cc3)c2c1=O | -10.4
13 | Cc1cc(OCC(=O)NCc2ccccn2)cc(C)c1Br | -69.4
14 | COc1ccc(C(=O)NNC(=O)CN2CCC(n3nnc4cc(C(F)(F)F)ccc43)CC2)cc1 | -10.4
15 | CCOn1c(=O)c(=O)n(OC)c2ccccc21 | -6.73
16 | O=C(CN1CCN(c2ccc([N+](=O)[O-])cc2Cl)CC1)N1CCOCC1 | -45.2
17 | O=C(O)CCC1(c2ccccc2)NC(=O)NC1=O (stereo not shown) | 2.53
18 | Cc1cc(C(=O)CN2C(=O)NC3(CCCc4ccccc43)C2=O)c(C)n1C (stereo not shown) | -13.5
19 | COc1cc2cc(C(=O)N3CCN(c4ccccc4OC)CC3)[nH]c2cc1OC | 24.5
20 | Cc1ccc(C(=O)N2CCN(CCNC(=O)C(=O)NCc3ccc(Cl)cc3)CC2)cc1 | -74
21 | Cc1ccc(CCNC(=O)C2CCC(=O)N(Cc3cccc(F)c3)C2)cc1 (stereo not shown) | -4.64
22 | CCOC(=O)C1CCN(CC(O)COc2ccc(C(=O)CC)cc2)CC1.Cl (stereo not shown) | -68.5

Row | SMILES | hERG current change (%, negative = inhibition) at 10uM [%]
23 | Cn1c(=O)c2c(nc(CN3CCc4ccccc4C3)n2Cc2ccc(Cl)cc2)n(C)c1=O | 0.125
24 | CN1CCN(CCC(=O)Nc2cccc(F)c2)CC1 | -1.22
25 | CN1CCN(CC(=O)Nc2cccc([N+](=O)[O-])c2)CC1 | 3.24
26 | O=C(CSc1ccccn1)Nc1ccc2c(c1)oc1ccccc12 | 12.8
27 | CCn1c(=O)c2sccc2n2c(CCCC(=O)NCCc3ccc(S(N)(=O)=O)cc3)nnc12 | -4.96
28 | CCOc1cccc(CN2CCC(n3nccc3NC(=O)C3CC3)CC2)c1O | -64.2
29 | Cc1coc2c(C)c3oc(=O)c(CCC(=O)NCCCn4ccnc4)c(C)c3cc12 | -44.4
30 | O=C(COC(=O)C12CC3CC(CC(C3)C1)C2)Nc1ccc([N+](=O)[O-])cc1Br | 8.64
31 | Cc1ccc(C(=O)N/C(=C\c2ccc(C(C)C)cc2)C(=O)NCCCN2CCOCC2)cc1 | -72.3
32 | O=C(c1cccc(N2C(=O)c3ccccc3C2=O)c1)N1CCCCCC1 | 2.21
33 | CCOc1ccc(CCNC(=O)c2ccc(Cl)c(S(=O)(=O)N3CCOCC3)c2)cc1OCC | -20.4
34 | CN(CCc1ccccn1)C(=O)c1ccc(OC2CCN(CCc3ccccc3)CC2)cc1 | -58.5
35 | CCN(CC)c1ccc(NC(=O)COc2ccccc2C#N)cc1S(=O)(=O)Nc1ccc(OC)cc1 | 13
36 | O=C(CN1CCC(c2nc3ccccc3s2)CC1)NCc1cccs1 | -37.2
37 | COc1ccc(-n2c(Cc3ccccc3)nnc2SCC(=O)N2CCCc3ccccc32)cc1 | -53.9
38 | Cc1cc(C(=O)NN=C2CCCCCCC2)c2ccccc2n1 | 5.42
39 | COc1ccc(CC(=O)NCC2CCCN(Cc3ccc(OC)cc3F)C2)cc1 (stereo not shown) | -36.9
40 | CCCN(CCC)C(=O)C1CCN(c2ccc(S(=O)(=O)N3CCOCC3)cc2[N+](=O)[O-])CC1 | -22.4
41 | C/C(CC(=O)NCc1ccc(Cl)cc1)=N\NC(=O)COc1ccc(C)cc1Br | -33.1
42 | O=C(Nc1ccccn1)Nc1ccccc1Cl | 23.2
43 | c1cnc2ccc(-c3ccc4ncccc4c3)cc2c1 | -5.61
